For 51 compounds, cytotoxicity call results are on record in the antibiotic and cytotoxicity screens of Wong et al. (2023).

Structures are written as SMILES. Out of some 39,000 compounds screened, about 1,500 (3.8%) were called active. This is one part of a sample in which actives are shown more often than they occur.

The experiment deals with HSkMC (human skeletal muscle cells). Briefly: cytotoxicity call (relative viability < 0.9). The conditions noted are these: 10 µM.
For the compound `Cn1cc([C@@H](O)c2ccccc2)[n+](C)c1`, the cytotoxicity call was “inactive”.

For `CC(C)CC(CN)CC(=O)O` (stereo unspecified), the cytotoxicity call was “inactive”. Next, `CCN(Cc1ccc(Cl)nc1)C(=C[N+](=O)[O-])NC`: “inactive”; `COCC(=O)N1C[C@@H]2c3ccccc3CN[C@@H]2C1`: “inactive”.

Regarding `CCCCSP(=O)(SCCCC)SCCCC`, the cytotoxicity call is “inactive”. For `COC(=O)[C@@H](N)CCCNC(N)=N[N+](=O)[O-]`, the cytotoxicity call is “inactive”.

For `CC(=O)OCC1=C(C(=O)[O-])N2C(=O)C(NC(=O)CCCC(N)C(=O)[O-])C2SC1.[Zn+2]` (stereo unspecified), the cytotoxicity call is “inactive”. Consider `CO[C@H]1[C@H]2CC[C@@H]1NC2`, for which the cytotoxicity call was “inactive”. For `CC12CCC3C(CC=C4CC(O)CCC43C)C1CCC2=O` (stereo unspecified), the cytotoxicity call is “inactive”.

`CC(C)(C)OC(=O)N[C@H]1[C@@H]2CNC[C@@H]21`: the cytotoxicity call was “inactive”. Consider `NC[C@H]1CCCc2ccc(Cl)cc21`, for which the cytotoxicity call is “inactive”.

As to `CO[C@H]1C[C@H](O[C@H]2CC[C@]3(C=O)[C@H]4CC[C@]5(C)[C@@H](C6=CC(=O)OC6)CC[C@]5(O)[C@@H]4CC[C@]3(O)C2)O[C@H](C)[C@H]1O`, the cytotoxicity call was “active”. The result for `C=C(C)[C@H]1CN[C@H](C(=O)O)[C@H]1CC(=O)O` reads “inactive”. With `CCN1C[C@@]2(C)CC[C@H](OC)C34[C@@H]2[C@H](O)[C@]2(OCO[C@@]25C[C@H](OC)[C@H]2C[C@]3(O)[C@@H]5[C@H]2O)[C@@H]14`, the cytotoxicity call is “inactive”. In the case of `C[N+](C)(C)CCCCCCCCCC[N+](C)(C)C.[Br-].[Br-]`, the cytotoxicity call was “inactive”. Take `CC[C@@H](C)[C@H]1NC(=O)C(C(C)=O)=C1O`: the cytotoxicity call was “inactive”. Take `CN[C@@H](C)Cc1cnccn1`: the cytotoxicity call was “inactive”.

As to `O=C1CC2OCC=C3CN4CCC56c7ccccc7N1C5C2C3CC46.O=S(=O)(O)O` (stereo unspecified), the cytotoxicity call is “inactive”. As to `Cc1cc(O[C@@H]2O[C@H](CO)[C@@H](O)[C@H](O)[C@H]2O)c2c3c(c(=O)oc2c1)CCC3`, the cytotoxicity call is “inactive”. With `O=C1N[C@@H]2C(=C[C@H](O)[C@@H](O)[C@H]2O)c2cc3c(c(O)c21)OCO3`, the cytotoxicity call is “active”. For `Cn1cc(N2C[C@@H]3CN(CCO)C[C@@H]3C2=O)cn1`, the cytotoxicity call was “inactive”.

In the case of `CN1C[C@H](C(=O)N[C@]2(C)O[C@@]3(O)[C@@H]4CCCN4C(=O)[C@H](Cc4ccccc4)N3C2=O)C=C2c3cccc4[nH]cc(c34)C[C@H]21`, the cytotoxicity call was “inactive”. For the compound `O=c1cccc2n1C[C@H]1CNC[C@H]2C1`, the cytotoxicity call was “inactive”. The result for `C[N+](C)(C)CCCl` reads “inactive”; that for `CC(C)CC1C(=O)N2CCCC2C2(O)OC(NC(=O)C3C=C4c5cccc6[nH]c(Br)c(c56)CC4N(C)C3)(C(C)C)C(=O)N12.CS(=O)(=O)O` (stereo unspecified), “inactive”; that for `CCOC(=O)c1c(CN2CCN(Cc3ccccc3)CC2)n(Cc2ccccc2)c2cc(Br)c(O)cc12`, “active”. Consider `Cn1ncnc2c(=O)n(C)c(=O)nc1-2`, for which the cytotoxicity call was “active”. Take `[O-][n+]1ccccc1[S][Zn][S]c1cccc[n+]1[O-]`: the cytotoxicity call is “active”. Regarding `O=c1cccc2n1C[C@@H]1C[C@H]2CN(C[C@H](O)/C=N/n2cnnc2)C1`, the cytotoxicity call is “inactive”. As for `COc1c2c(cc3c1OCO3)CC[N+](C)=C2.[Cl-]`, the cytotoxicity call was “inactive”.

On to `COC(=O)C[C@](O)(CCC(C)(C)O)C(=O)O[C@@H]1C(OC)=C[C@]23CCCN2CCc2cc4c(cc2[C@H]13)OCO4`, for which the cytotoxicity call is “active”. As for `CCC(COC(=O)c1cc(OC)c(OC)c(OC)c1)(c1ccccc1)N(C)C.O=C(O)C=CC(=O)O` (stereo unspecified), the cytotoxicity call is “inactive”.

As to `CC[C@H]1/C=C/C=C/C[C@@H](C)[C@H](O)[C@@](C)(O)C(=O)[C@@H](C)[C@H](O)[C@@H](C)C(=O)[C@@H](C)[C@H](O)[C@@H](C)/C=C/C(=O)O[C@@H]2[C@H](C)[C@H](CC1)O[C@]1(CC[C@H](C)[C@H](C[C@@H](C)O)O1)[C@H]2C`, the cytotoxicity call is “active”. For `O=c1[nH]c2cc(N3CCNCC3)ccc2o1`, the cytotoxicity call is “inactive”. Consider `c1ccc(-c2ccncc2)cc1`, for which the cytotoxicity call was “inactive”.

Regarding `[N-]=[N+]=NCc1ccccc1C[C@]1(C(=O)NCc2ccccc2)N=C(c2ccc(OCCCO)cc2)O[C@H]1c1ccccc1N=[N+]=[N-]`, the cytotoxicity call is “inactive”. Take `c1cc2c(cc1CN1CCNCC1)OCO2`: the cytotoxicity call was “inactive”. The result for `C[C@]12C(=O)OC(=O)[C@]1(C)[C@H]1CC[C@H]2O1` reads “active”. As for `N[C@@H](Cc1ccc(O)cc1)C(=O)NCC(=O)NCC(=O)O`, the cytotoxicity call is “inactive”.

As for `NCCc1ccncc1`, the cytotoxicity call was “inactive”. The result for `Cc1scc(CCN)c1C` reads “inactive”; that for `Cn1ccnc1CN1CCC[C@]2(CCNC2=O)C1`, “inactive”. As for `CC(C)N(C)C[C@H]1CO[C@]2(CNCCOC2)C1`, the cytotoxicity call is “inactive”. As for `C[C@]12CC[C@H](Cl)C[C@@H]1CC[C@@H]1[C@@H]2CC[C@]2(C)C(=O)CC[C@@H]12`, the cytotoxicity call is “inactive”.

For the compound `COc1cc(C2c3cc4c(cc3C(O)C3COC(=O)C23)OCO4)cc(OC)c1OC` (stereo unspecified), the cytotoxicity call is “inactive”.

Turning to `COc1c(C[C@@H](C)O)c2c3c(C[C@@H](C)O)c(OC)c(=O)c4c(O)cc5c(c6c(cc(O)c(c1=O)c62)OCO5)c43`, the cytotoxicity call was “active”. Take `O=C(c1ccno1)N1C[C@@H]2CCN[C@@H]2C1`: the cytotoxicity call is “inactive”. On to `C1COC2(CCOCC2)CN1`, for which the cytotoxicity call was “inactive”.

For `CCC1(c2ccccc2)C(=O)NC(=O)NC1=O`, the cytotoxicity call was “inactive”. Take `Cc1ccc(OC(=O)N(C)C[C@@H]2OCc3ccccc3-c3c(n(C)c4ccccc34)C(=O)N([C@H](C)CO)C[C@H]2C)cc1`: the cytotoxicity call was “inactive”. Consider `CC[C@@H](C(=O)[C@@H](C)[C@@H](O)[C@H](C)[C@@H]1O[C@@H]([C@@H](CC)C(=O)O)CC[C@@H]1C)[C@H]1O[C@]2(C=C[C@@H](O)[C@]3(CC[C@@](C)([C@H]4CC[C@](O)(CC)[C@H](C)O4)O3)O2)[C@H](C)C[C@@H]1C`, for which the cytotoxicity call is “active”.
